Assay outcomes (PubChem)
Sampled rows, rich in hits. Any-hit rate of the full collection: about 19%.
HT1080-NT tox – kills 2HG-producing HT-1080-NT fibrosarcoma cells | HT-1080-NT fibrosarcoma viability, CellTiter-Glo ATP luminescence, 48 h | Potency, µM (series often up to 46.1 µM), inactives show top-dose activity, negative = less viability, most hits filed as cytotoxic | 360,000 tested, 1.6% active | AID 686970;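 further: NT is the 2HG producing partner of a matched IDH1 knockdown line; potency means the concentration at half of the fitted maximal effect; 0% = DMSO-treated cells and -100% = media-only wells without cells; nearly all actives have a fitted effect of over 55% in size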
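HT-1080-NT; 750 cells/well; 5% FBS RPMI; 48 h compound, 37 degrees C; CellTiter-Glo luminescence; curve fitting and curve-class assignment.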
TDP1 cell noCPT – qHTS for Inhibitors of human tyrosyl-DNA phosphodiesterase 1 (TDP1): qHTS in cells in absence of CPT. 420,000 tested, 15% active. Potency, µM (titrated, usually from 46.2 µM), for inactives: at the top dose activity change, negative = growth inhibition, usual class: inhibitors. DT40 Tdp1-/- hTDP1 cells, no CPT, ATP luminescence, 48 h. AID 686978, 2013; further: potency means the concentration at half of the fitted maximal effect; nearly all actives have a fitted effect of over 55% in size
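Seeded 400 DT40-hTDP1 cells/well (vehicle DMSO, no 20 nM CPT); pinned compounds; ≥48 hr at 37 °C; CellTiter-Glo luminescence as viability measure.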
HT1080 IDH1KD tx – kills HT-1080 cells with IDH1 knockdown; HT-1080 IDH1 knockdown viability, ATP luminescence, 48 h; Potency, µM (highest dose often 46.1 µM), without a hit: at the highest dose activity, negative = toxicity, actives largely listed as cytotoxic; 360,000 tested, 2% active; AID 686971;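 further: potency means the concentration at half of the fitted maximal effect; 0% = DMSO wells and -100% = cell-free medium wells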
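% activity derives from luminescence (CellTiter-Glo), normalised to DMSO and no-cell wells. HT-1080-IDH1KD cells, 750/well, had 48 h compound exposure at 37 °C.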
DT40 TDP1 CPT – DT40-hTDP1 cell growth loss with CPT. chicken DT40 Tdp1-/-;hTDP1 cells + 20 nM CPT, ATP luminescence, 48 h. Potency, µM (doses to about 46.2 µM), for the others: top-dose activity change, negative = growth inhibition, hits mostly inhibitors. 420,000 tested, 12% active. AID 686979; further: potency means the concentration at half of the fitted maximal effect; nearly all actives have a fitted effect of over 55% in size
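Chicken DT40 Tdp1-/- cells stably complemented with human TDP1 were seeded at 400 cells/well in medium containing 20 nM camptothecin, exposed to pin-transferred compounds, and grown at 37 °C for at least 48 hr. Viability was read as ATP luminescence.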
IL-1B inflam inh – blocks inflammasome-driven IL-1 beta release. THP-1 LPS/ATP IL-1B secretion, AlphaLISA, 16 h; stronger effect = lower value. 360,000 tested, 4.7% active. activity change, % at 57.5 µM. AID 743279; in the data active means activity change below about -50%; inconclusive means mostly about -30% to -49%
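Secreted IL-1B measured by AlphaLISA bead assay after 16 h compound exposure of THP-1 cells; compounds (final up to 57.5 uM) added 1 h before LPS (250 ng/mL) and ATP (1.25 mM) stimulation; lower signal means less secretion.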
An asterisk follows results filed as active; i = inactive; ? = inconclusive; nt = no result given; ! = a repeat was not active; [ ] = another dose, or the depositor's remark. Unless noted, the call rests on the fitted dose curve; in most records, active means well fitted curve in the direction sought with a large enough effect; inconclusive means small, poorly fitted or top-dose-only effect, or another doubt; inactive means no such curve, though single readings can be large; an effect the other way counts as inactive or inconclusive. Unless noted, on the % scale 0 is the no-effect control and ±100 the full control effect.

SMILES | HT1080-NT tox | TDP1 cell noCPT | HT1080 IDH1KD tx | DT40 TDP1 CPT | IL-1B inflam inh
CCCCC(=O)Nc1nc(-c2ccc(S(=O)(=O)N3CCOCC3)cc2)cs1 | ? | 18µM* | -25% | ? | -6
CC(=O)Nc1ccc(CN2CCc3c([nH]c4ccccc34)C2c2ccccn2)cc1 (centres undefined) | 23µM* | 21µM* | 18µM* | ? | -2
Cc1ccc(C(=O)N2CCOc3ccc(CN4CCN(Cc5ccccn5)CC4)cc3C2)cc1 | nt | -22% | nt | -1%[9.04 µM] | nt
COc1cc(OC)c(/C=C/c2c3ccccc3cc[n+]2C)c(OC)c1 | nt | 0.089µM* | nt | 0.32µM* | nt
COc1cccc(/C=N/Nc2nn3cnnc3c3ccccc23)c1O | -11% | 1.2µM* | ? | 2.6µM* | 54
CCC(=O)c1cn(CC(=O)Nc2ccccc2F)c2ccccc12 | 1% | -16% | -4% | -1% | 6
COCC(=O)Nc1cc(C(=O)N2CCN(C)C(c3ccccc3)C2)c2c(c1)nc(-c1ccncc1)n2C (centres undefined) | nt | -8% | nt | -7% | nt
COc1ccccc1CCN1CCCC(CN(C)Cc2ccc(OCCO)cc2)C1 (centres undefined) | -15% | ? | -15% | ? | -23
Cc1ccc(C2(CCNCc3ccc(N(C)C)cc3)CCOC(C(C)C)C2)cc1 (centres undefined) | 23µM* | -109% | 18µM* | ? | -97*
O=C(c1cncc(Br)c1)N1CCN(S(=O)(=O)c2ccc(Cl)cc2)CC1 | 1% | -12% | -1% | 7% | 13
CC1(C)N=C(N)N=C(N)N1c1ccc(OCC(=O)N2CCOCC2)cc1 | 23µM* | ? | 6.5µM* | ? | -12
CCc1ccc(-n2nc3ccc(NC(=O)c4ccc5c(c4)OCO5)cc3n2)cc1 | -24% | ? | ? | 21µM* | 8
CCCCn1c(OC(=S)N(CC)CC)cc(C)nc1=S | 20% | ? | -15% | ? | 29
Cc1cnc2c(C)ccc(C)c2c1/C=C/c1ccc(N(C)C)cc1 | nt | 16µM* | nt | ? | nt
O=C(Cc1ccc(Br)cc1)Nc1cccc(S(=O)(=O)N2CCCCC2)c1 | -29% | 15µM* | ? | ? | -6
COc1ccc(OC)c(-c2csc(NC(=O)Cc3cccs3)n2)c1 | -2% | ? | -1% | -7% | -17
O=C(Nc1cccc(C(F)(F)F)c1)C1CCN(S(=O)(=O)c2cccnc2)CC1 | -1% | 21µM* | -3% | ? | 9
COCCC(=O)N1CCCC(CCC(=O)NCc2ccc(F)c(F)c2)C1 (centres undefined) | 10% | -5% | -1% | -19% | 0
COc1ccccc1C(=O)Nc1nc2ccc(S(=O)(=O)N3CCCC3)cc2s1 | nt | -25% | nt | -2% | nt
CCn1c(SCc2cccnc2)nnc1-c1c[nH]c2ccccc12 | 5% | ? | 0% | 15µM* | 20
c1ccc(CN2CCC(Nc3ncnc4sccc34)CC2)cc1 | 3% | 2% | ? | 10% | 0
Cc1ccc2nc(N(CCN3CCOCC3)C(=O)CCS(=O)(=O)c3ccccc3)sc2c1 | -1% | 12µM* | -1% | 12µM* | ?
CCOc1ccc(Cl)cc1C1CC(=O)Nc2cc(OC)c(OC)c(OC)c21 (centres undefined) | nt | 7% | nt | 1% | nt
CCC(=O)N/C(N)=N/c1nc2ccccc2o1 | 22% | ? | 21% | ? | 29
Cc1ccc(NC(=O)c2ccc(NS(=O)(=O)c3cccc4cccnc34)cc2)cc1 | ? | -24% | ? | ? | ?
SMILES | HT1080-NT tox | TDP1 cell noCPT | HT1080 IDH1KD tx | DT40 TDP1 CPT | IL-1B inflam inh
O=C(N/N=C/C=C\c1ccccc1[N+](=O)[O-])c1ccccn1 | ? | -26% | 10% | ? | 0
OC(Cc1ccccc1)c1ncc(-c2ccc(Cl)cc2)[nH]1 (centres undefined) | ? | 16µM* | ? | ? | 7
Cc1ccc2nc(-c3ccc(-c4cccc(Cl)c4)cc3)c(NCc3ccccc3)n2c1 | -1% | ? | -11% | ? | 8
Cc1ccccc1OCc1nnc(SCC(=O)Nc2ccc3c(c2)OCO3)n1C | ? | -12% | 7% | 4% | 0
COc1cccc(C(=O)NC(C)c2nnc3n2CCN(CC=C(C)C)CC3)c1 (centres undefined) | nt | -19% | nt | -6% | nt
CC1(C)CC(=O)C2=C(C1)NC(Nc1nc3ccccc3o1)=NC2c1ccccn1 (centres undefined) | -25% | 0.82µM* | -13% | 0.73µM* | 0
COc1ccc(CCN2C(=O)c3cccc4c(C(=O)N5CCCCC5)ccc(c34)C2=O)cc1OC | 2% | ? | 4% | 16µM* | -3
CCOC(=O)C1(Cc2cccc(OC)c2)CCN(Cc2ccccc2OC)CC1 | ? | ? | ? | -25% | -5
COc1cc(/C=C(\C#N)C(=O)Nc2ccccc2C(=O)O)cc(Cl)c1OC | -19% | ? | -29% | ? | 0
C[C@@H]1CN([C@@H](C)CO)S(=O)(=O)c2ccc(/C=C/c3ccccc3)cc2O[C@@H]1CN(C)Cc1ccc(C(=O)O)cc1 | -4% | 21µM* | -14% | 16µM* | 15
CCOc1cc(/C=N/NC(=O)c2cccnc2)ccc1O | -1% | 13% | 0% | -13% | 26
O=C(c1ccccc1[N+](=O)[O-])N(CCc1ccccc1)Cc1ccccc1 | -7% | 12µM* | -5% | 16µM* | -2
CCCCCCCCNCCS(=O)(=O)NCc1ccc(OC)cc1 | -7% | ? | -10% | ? | -50*
O=C(Nc1cccnc1)c1cc(-c2ccc(Br)cc2)nc2ccccc12 | ? | ? | ? | ? | -77*
CCc1c(C)nc2ncnn2c1N1CCCC(C(=O)NCc2ccc3c(c2)OCO3)C1 (centres undefined) | -5%[9.24 µM] | 21µM* | -9% | ? | 7
CC(/C=C/c1ccccc1F)=N\NC(=O)c1ccccc1 | -23% | ? | ? | ? | ?
O=C(NCC1CCCC(CNC(=O)Nc2ccc(Cl)cn2)C1)Nc1ccc(Cl)cn1 (centres undefined) | ? | ? | ? | ? | -83*
CC(C)(C)C(=O)Cn1c(=N)n(Cc2ccccc2Cl)c2ccccc21 | -11% | 26µM* | -21% | 26µM* | -27
Nc1ccc2nc(CCCCc3nc4ccccc4[nH]3)[nH]c2c1 | 0% | 20% | -16% | -1% | 14
Fc1cccc(/C=C2\CCCC3=C2NC(=S)NC3c2cccc(F)c2)c1 (centres undefined) | -18% | 21µM* | -9% | ? | -12
